HepG2 viability – HepG2 cytotoxicity, counter-screen for TGF-b inhibitors. HepG2 CAGA-GFP viability, ATP luminescence, 18 h. Potency, µM (highest dose often 46.1 µM), actives largely listed as cytotoxic. 410,000 tested, 0.76% active
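HepG2 CAGA-GFP cells (1000/well, DMEM with 1% FBS) received compound, then TGF-beta at 500 pg/mL final, and were incubated 18 hours at 37 degrees C. Viability was read by CellTiter-Glo luminescence. Media-only wells were set as complete cell-killing and DMSO as no toxicity.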
TDP1 cell CPT – growth inhibition of DT40 Tdp1-/-;hTDP1 cells with camptothecin (screen for TDP1 inhibitors) | chicken DT40 Tdp1-/-;hTDP1 cells + 20 nM CPT, ATP luminescence, 48 h | Potency, µM (titrated, usually from 46.2 µM), actives largely listed as inhibitors | 420,000 tested, 12% active; note: nearly all actives have a fitted effect of over 55% in size
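Chicken DT40 Tdp1-/- cells stably complemented with human TDP1 were seeded at 400 cells/well in medium containing 20 nM camptothecin, exposed to pin-transferred compounds, and grown at 37 °C for at least 48 hr. Viability was read as ATP luminescence.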
TDP1 block – inhibitors of human tyrosyl-DNA phosphodiesterase TDP1; Q9NUW8; recombinant TDP1, AlphaScreen DNA substrate cleavage; Potency, µM (highest dose often 130 µM), most hits filed as inhibitors; 350,000 tested, 0.28% active; note: nearly all actives have a fitted effect of over 40% in size
Target sequence (Q9NUW8 whole entry, looked up): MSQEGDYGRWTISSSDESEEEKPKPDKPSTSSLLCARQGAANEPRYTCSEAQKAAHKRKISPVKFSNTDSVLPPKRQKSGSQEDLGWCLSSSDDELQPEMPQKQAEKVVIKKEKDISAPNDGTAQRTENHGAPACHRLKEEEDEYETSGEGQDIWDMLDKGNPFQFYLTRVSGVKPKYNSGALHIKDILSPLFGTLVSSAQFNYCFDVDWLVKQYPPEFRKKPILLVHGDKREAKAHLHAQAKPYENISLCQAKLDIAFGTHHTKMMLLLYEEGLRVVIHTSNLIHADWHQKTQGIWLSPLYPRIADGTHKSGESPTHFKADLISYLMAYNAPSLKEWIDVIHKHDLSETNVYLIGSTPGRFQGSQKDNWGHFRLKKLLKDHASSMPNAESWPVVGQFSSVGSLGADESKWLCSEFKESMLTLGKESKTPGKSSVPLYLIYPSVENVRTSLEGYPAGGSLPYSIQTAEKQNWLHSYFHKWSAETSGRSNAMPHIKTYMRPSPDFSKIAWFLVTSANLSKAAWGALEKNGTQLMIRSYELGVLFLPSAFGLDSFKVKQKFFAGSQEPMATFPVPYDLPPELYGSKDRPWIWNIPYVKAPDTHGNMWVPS
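E. coli-derived human Tdp1, 1 nM final. Cpd preinc 15 min RT; substrate 15 nM final, 5 min RT; AS bead mix 10 ug/ml final, 10 min RT. Signal loss = tyrosine-FITC cleavage. No-enzyme wells = max signal.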
TGFb SMAD3 inh – inhibitors of TGF-b signaling; 410,000 tested, 1.2% active; HepG2 CAGA-GFP TGF-b/SMAD3 reporter, GFP fluorescence, 18 h; TGF-beta stimulated, 500 pg/mL final; Potency, µM (doses to about 46.1 µM), actives largely listed as inhibitors; note: nearly all actives have a fitted effect of over 65% in size
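Inhibition was scored as loss of TGF-beta-induced (500 pg/mL final, 18 hours, 37 degrees C) GFP in HEPG2 cells carrying a CAGA-GFP reporter, in DMEM with 1% FBS. Well GFP was summed per cell; Activity was normalised to unstimulated and stimulated DMSO wells, then concentration-response fitting.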
DT40 TDP1 no CPT – qHTS for Inhibitors of human tyrosyl-DNA phosphodiesterase 1 (TDP1): qHTS in cells in absence of CPT | Potency, µM (highest dose often 46.2 µM), hits mostly inhibitors | 420,000 tested, 15% active | DT40 Tdp1-/- hTDP1 cells, no CPT, ATP luminescence, 48 h | AID 686978, 2013; note: nearly all actives have a fitted effect of over 55% in size
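Chicken DT40 Tdp1-/- cells complemented with human TDP1, screened without camptothecin (DMSO vehicle only), 400 cells/well. Compounds pin-transferred, cells incubated at 37 °C for at least 48 hr. Growth read as ATP-dependent luminescence (CellTiter-Glo, 30 min at RT).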
IL-1B inflam inh – inflammasome signaling inhibition, IL-1 beta readout | activity change, % at 57.5 µM | AID 743279 | THP-1 LPS/ATP IL-1B secretion, AlphaLISA, 16 h; stronger effect = lower value | 360,000 tested, 4.7% active; in the data active = activity change below about -50%; inconclusive = mostly about -30% to -49%
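Secreted IL-1B measured by AlphaLISA bead assay after 16 h compound exposure of THP-1 cells; compounds (final up to 57.5 uM) added 1 h before LPS (250 ng/mL) and ATP (1.25 mM) stimulation; lower signal means less secretion.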
Of the large screens only hits and unclear results are named; the others gave an inactive call; ! = repeats disagree. Only some compounds are listed: those with a hit (about 19% of all), similar ones and a draw of the others. Unless noted, calls come from the whole dose curve; as a rule, active = well fitted curve in the direction sought with a large enough effect; inconclusive = small, poorly fitted or top-dose-only effect, or another doubt; inactive = no such curve, though single readings can be large; an effect the other way counts as inactive or inconclusive.

COc1ccc(NC(=O)NC(C)c2ccc3c(c2)OCO3)c(OC)c1 (stereo not drawn)	none
Cc1ccc(NC(=O)CN2C(=O)NC(Cc3c[nH]c4ccccc34)C2=O)cc1 (stereo not drawn)	none
C[C@@H]1CC[C@H](Cc2ccc(-n3cccc3)cc2)N1C(=O)OC(C)(C)C	TDP1 cell CPT inconclusive, DT40 TDP1 no CPT 18µM (no result: TDP1 block)
CCOc1ccc(CCNC(=O)c2nn(C)c3c2CSc2ccc(C)cc2-3)cc1OCC	TDP1 cell CPT inconclusive, TGFb SMAD3 inh inconclusive, DT40 TDP1 no CPT 13µM (no result: IL-1B inflam inh)
Cc1cccc(C(O)c2ncc(-c3ccccc3)[nH]2)c1C (stereo not drawn)	TDP1 cell CPT 18.4µM (no result: TDP1 block)
CCCCNc1c(-c2ccc(SC(C)CC)c(OC)c2)nc2ccc(C)cn12 (stereo not drawn)	HepG2 viability 20µM, TDP1 cell CPT 5.8µM, TGFb SMAD3 inh inconclusive, DT40 TDP1 no CPT 6.51µM, IL-1B inflam inh -92.9
CCC(=O)Oc1ccc(C2Nc3ccccc3-c3nnc(SC)nc3O2)cc1 (stereo not drawn)	none (no result: IL-1B inflam inh)
Cc1cc(OCC(=O)Nc2ccncc2)ccc1[N+](=O)[O-]	TDP1 cell CPT inconclusive, DT40 TDP1 no CPT 21µM
Cc1cccc(S(=O)(=O)NC(=O)C2(C)CCN2C(=O)CC2CCCCC2)c1 (stereo not drawn)	none (no result: TDP1 block)
CCS(=O)(=O)N1CCc2cc(C(=O)Nc3ccc(OC)cc3OC)ccc21	TDP1 cell CPT inconclusive, DT40 TDP1 no CPT 16.4µM (no result: IL-1B inflam inh)
Cc1cc(C(=O)N/N=C/c2c(C)nn(-c3ccccc3)c2C)n[nH]1	none
Nc1ncnc2c1ncn2[C@@H]1O[C@H](CNCc2c(OCc3ccccc3F)ccc3ccccc23)[C@@H](O)[C@H]1O	TDP1 cell CPT inconclusive, TGFb SMAD3 inh inconclusive, DT40 TDP1 no CPT inconclusive, IL-1B inflam inh -58
CN(C[C@H](Cc1ccccc1)N(C[C@H](CC1CCCCC1)N(CCc1ccccc1)N=O)N=O)N=O	TDP1 cell CPT 26µM, TGFb SMAD3 inh inconclusive, DT40 TDP1 no CPT inconclusive
COc1ccccc1Nc1ccc2c(O)cc(S(=O)(=O)O)cc2c1	none (no result: TDP1 block)
COc1ccc(N2CCN(C(=O)c3cnn(-c4ccc(F)cc4)c3-n3cccc3)CC2)cc1	none (no result: TDP1 cell CPT, DT40 TDP1 no CPT, IL-1B inflam inh)
Cn1cccc1Cc1nnc(SCC(=O)Nc2ccccc2F)n1CCc1ccccc1	IL-1B inflam inh inconclusive
COc1ccc(NC(=O)C2(C)CCN2CC2CCCCC2)cc1OC (stereo not drawn)	TDP1 cell CPT inconclusive, DT40 TDP1 no CPT 15µM (no result: TDP1 block)
O=C(NC(Cc1cc(=O)[nH]c2ccccc12)C(=O)O)c1ccc(Cl)cc1 (stereo not drawn)	none (no result: HepG2 viability, TGFb SMAD3 inh, IL-1B inflam inh)
Cc1ccc(-n2nnnc2-c2ccccc2)cc1	TDP1 cell CPT inconclusive, DT40 TDP1 no CPT inconclusive
Cc1ccc(S(=O)(=O)N2CCCCC2c2cccnc2)c(C)c1C (stereo not drawn)	TDP1 cell CPT inconclusive, TGFb SMAD3 inh inconclusive, DT40 TDP1 no CPT 23µM
CCOC(=O)c1cnc2ccc(OCC)cc2c1N1CCN(c2ccccc2)CC1	TDP1 cell CPT 21µM, TGFb SMAD3 inh inconclusive, DT40 TDP1 no CPT 26µM
COc1ccccc1CNCC(=O)Nc1cc(S(=O)(=O)N2CCCCCC2)ccc1Cl	TDP1 cell CPT inconclusive, DT40 TDP1 no CPT inconclusive
COCCCNC(=O)c1sc2nc3n(c(=O)c2c1C)CCC3	none (no result: IL-1B inflam inh)
CCCC[C@@H]1C[C@H]1C(NC(=O)Cc1ccccc1)c1ccc(Cl)cc1 (stereo partly drawn)	none (no result: HepG2 viability, TDP1 cell CPT, TGFb SMAD3 inh, DT40 TDP1 no CPT, IL-1B inflam inh)
Brc1ccc(OCc2ccccc2)c(CNCC2CCCO2)c1 (stereo not drawn)	TDP1 cell CPT inconclusive, DT40 TDP1 no CPT 18.4µM
O=C(c1cc(Br)ccc1Cl)N1CCN(c2ccccn2)CC1	none (no result: TDP1 block)
COc1cc(OC)c(NC(=O)N2CCC(CN3CCCC3)CC2)cc1Cl	none (no result: IL-1B inflam inh)
Cc1cc(NC(=S)NC(=O)c2ccccc2)ccc1-c1cc2ccccc2oc1=O	TDP1 cell CPT 3.26µM, DT40 TDP1 no CPT 2.91µM
Clc1ccc(CN2CCc3nc(N4CCN(c5ccccn5)CC4)ncc3C2)cc1	none (no result: IL-1B inflam inh)
